According to PubChem BioAssay (NCI):
The panel holds about 83,000 compounds, 20% with a hit somewhere; the sample as a whole holds those more often.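 Plates (96-well) were seeded with cells, treated with compound at one concentration, and incubated for 48 hours before percent growth was determined.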 Activity calls are given as the source filed them. Rule for the calls: active = growth percent below 10; inactive = the rest.

Experiments:
Assay in all cases: NCI-60 one-dose screen, 48 h (100 = growth as untreated, 0 = no growth, -100 = all killed)
Conditions in all cases: 10 µM unless noted
[1] = tested on: SK-MEL-2 melanoma
[2] = tested on: EKVX NSCLC
[3] = tested on: SN12C renal
[4] = tested on: UO-31 renal
[5] = tested on: TK-10 renal
[6] = tested on: ACHN renal
[7] = tested on: CAKI-1 renal
[8] = tested on: A498 renal
[9] = tested on: CCRF-CEM leukemia
[10] = tested on: MOLT-4 leukemia

Measured: growth

Cc1cc2ccccn2c1C(=O)c1ccc(C(=O)c2ccccc2)cc1
inactive: [1] 15% | [2] 91.8% | [3] 94.5% | [4] 62.5% | [5] 98.7% | [6] 93% | [7] 106% | [8] 90.5% | [9] 86.6% | [10] 78.4%

O=c1[nH]cc(Nc2cc(Cl)c3nonc3c2[N+](=O)[O-])c(=O)[nH]1
inactive: [1] 20% | [2] 34% | [3] 107% | [4] 89.3% | [5] 125% | [6] 92.9% | [7] 27% | [8] 93.8% | [9] 106% | [10] 91.1%

Cn1cnc([N+](=O)[O-])c1Sc1nc(N)nc2nc[nH]c12
inactive: [1] 17.8% | [2] 27.9% | [3] 43.6% | [4] 16.9% | [5] 38.5% | [6] 72.7% | [7] 38.4% | [8] 43.6% | [9] 13.5% | [10] 11.3%

CCOC(=O)c1sc(NC(=O)COc2ccc(/C=C3\CCc4cc(OC)ccc4C3=O)cc2)nc1C
active: [9] -62.6% | [10] 7.56%
inactive: [1] 62.3% | [2] 90.6% | [3] 86.2% | [4] 14.5% | [5] 115% | [6] 103% | [7] 76.7% | [8] 76.6%

CC[n+]1c(/C=C/c2ccc(N3CCCC3)cc2)cccc1/C=C/c1ccc(N2CCCC2)cc1
active: [1] -89.8% | [2] -76.4% | [3] -79.9% | [4] -92.6% | [5] -80.5% | [6] -96.3% | [7] -67.9% | [8] -93% | [9] -7.16%
inactive: [10] 10.3%

Oc1c(Cl)cc(Oc2cc(Cl)c(O)c(CN3CCOCC3)c2)cc1CN1CCOCC1
inactive: [1] 88.2% | [2] 90.5% | [3] 95.4% | [4] 71.1% | [5] 95.1% | [6] 84.9% | [7] 78% | [8] 84.7% | [9] 107% | [10] 80.4%

O=C(NN1C(=O)c2cc(C(=O)O)c(C(=O)O)cc2C1=O)c1ccncc1
inactive: [1] 104% | [2] 108% | [3] 93.9% | [4] 112% | [5] 88.4% | [6] 102% | [7] 98.2% | [8] 112% | [9] 103% | [10] 98.6%

O=C(CSc1ncc(-c2ccccc2)n1-c1ccccc1)Nc1ccc(-c2nc3ccccc3s2)cc1
inactive: [1] 80.6% | [2] 103% | [3] 71.2% | [4] 98.4% | [5] 44.2% | [6] 102% | [7] 87.4% | [8] 107% | [9] 83.8% | [10] 66.6%

c1ccc(-c2oc(-c3ccccc3)c3ccccc23)cc1
inactive: [1] 104% | [2] 92.1% | [3] 104% | [4] 110% | [5] 114% | [6] 104% | [7] 74.7% | [8] 98.9% | [9] 85.5% | [10] 95.7%

CCOC(=O)N1CCC(N=C2CSc3nnc(-c4cc(C(F)(F)F)cc(C(F)(F)F)c4)n3N2)CC1
inactive: [2] 31.2% | [3] 28.5% | [4] 34.2% | [5] 14.9% | [6] 30.5% | [7] 55.2% | [8] 22.4%
active: [1] -22.5% | [9] 6.9% | [10] -2.78%

COc1ccc(-c2ccc(O)c(C(=O)/C=C/c3cc(OC)c(OC)c(OC)c3)c2)cc1
inactive: [1] 84.4% | [2] 79.8% | [3] 94.6% | [4] 59.7% | [5] 103% | [6] 85.7% | [7] 86.5% | [8] 124% | [9] 24.2% | [10] 34.3%

COc1ccc(C2CC(c3ccc4c(c3)OCO4)=NN2C=O)cc1 (configuration not stated)
inactive: [1] 100% | [2] 91.7% | [3] 106% | [4] 87.4% | [5] 93.4% | [6] 103% | [7] 102% | [8] 91.2% | [9] 93.9% | [10] 101%

C=C1CCC2C3(C)COC(c4ccccc4)OC3CCC2(C)C1C/C=C1/C(=O)OCC1OC(C)=O (configuration not stated)
active: [9] 2.16%
inactive: [1] 95.1% | [2] 104% | [3] 80.6% | [4] 81.6% | [5] 56.8% | [6] 92.4% | [7] 106% | [8] 103% | [10] 77.1%

Cc1nn(-c2ccccc2)cc1/C=C1\SC(N2CCCCC2)=NC1=O
inactive: [1] 94% | [2] 94.2% | [3] 93% | [4] 65.1% | [5] 78.5% | [6] 74.7% | [7] 39.8% | [8] 71.3% | [9] 43.6% | [10] 58.6%

N/C(=N\C(N)=N\c1nc2ccccc2s1)c1ccnc(Cl)c1
inactive: [1] 29% | [2] 51.3% | [3] 57.6% | [4] 56.5% | [5] 75.7% | [6] 47.8% | [7] 21.6% | [9] 19.2% | [10] 33.6%

O=Cc1ccccc1C(=O)O
inactive: [1] 109% | [2] 94% | [3] 104% | [4] 90% | [5] 93.2% | [6] 103% | [7] 96% | [8] 109% | [9] 104% | [10] 98.6%

O=C(/C=C(\Nc1ccccc1)c1ccccc1)c1cn(-c2ccc([N+](=O)[O-])cc2)nn1
active: [1] 5.29%
inactive: [2] 100% | [3] 104% | [4] 69% | [5] 118% | [6] 94.6% | [7] 108% | [8] 96.2% | [9] 71.4% | [10] 64.3%

O=C1Nc2ccc(C(=O)O)c(O)c2C1=O
inactive: [1] 103% | [2] 97.8% | [3] 107% | [4] 91.7% | [5] 107% | [6] 104% | [7] 92.2% | [8] 102% | [9] 94.9% | [10] 110%

Clc1ccc(C2c3ccccc3-c3nccn32)c(Cl)c1 (configuration not stated)
inactive: [1] 80.7% | [2] 60% | [3] 85.4% | [4] 80.1% | [5] 81.3% | [6] 89.7% | [8] 90.3% | [10] 65.6%
active: [7] -12%

O=C(Nc1ccc2c(c1)C(=O)c1ccccc1-2)c1ccccc1
inactive: [1] 82.4% | [2] 97.4% | [3] 56.9% | [4] 69.7% | [5] 46.9% | [6] 63.8% | [7] 74.7% | [8] 66.4% | [9] 101% | [10] 97.7%

COc1ccc2c(c1)C(=Nc1cc(OC)c(OC)c(OC)c1)C(=O)N2
inactive: [1] 76.8% | [2] 97% | [3] 97.3% | [4] 46.9% | [5] 136% | [6] 88.5% | [7] 122% | [9] 81.1% | [10] 104%

CCCCCN1C(=O)CCC1=O
inactive: [1] 103% | [2] 98.9% | [3] 101% | [4] 85.8% | [5] 106% | [6] 104% | [7] 91.8% | [8] 106% | [10] 110%
active: [9] -52.3%

Fc1ccccc1C1c2ccccc2-c2nccn21 (configuration not stated)
inactive: [1] 99.5% | [2] 96.1% | [3] 97.1% | [4] 93.7% | [5] 97.4% | [6] 112% | [7] 66.5% | [8] 90.9% | [9] 96.9% | [10] 87.4%

CC(=O)[C@H]1CC[C@H]2[C@@H]3C[C@H](C)C4=CC(=O)CC[C@]4(C)[C@H]3C(=O)C[C@]12C
inactive: [1] 98.9% | [2] 114% | [3] 94.5% | [4] 87% | [5] 104% | [6] 95.8% | [7] 94.8% | [8] 74% | [9] 104% | [10] 92.3%

COCCCNS(=O)(=O)c1ncnc2nc[nH]c12
inactive: [1] 147% | [2] 101% | [3] 114% | [4] 96.9% | [5] 140% | [6] 118% | [7] 101% | [8] 87% | [9] 101% | [10] 102%

O=C(O)CNC(=O)C1(N2C(=O)c3ccccc3C2=O)CCCC1
inactive: [1] 101% | [2] 104% | [3] 99% | [4] 94.1% | [5] 99.6% | [6] 108% | [7] 98.5% | [8] 100% | [9] 88.8% | [10] 101%
